# Assay results: PubChem BioAssay (NCATS)
# A number with no mark means an inactive call. Records with an inconclusive call do not appear. Activity calls are given as the source filed them. Unless noted, calls follow the shape of the dose curve; as a rule, active = well fitted curve in either direction with a large enough effect (not every such curve was filed as active); inconclusive = small, poorly fitted or top-dose-only effect, or another doubt; inactive = flat fitted curve, though single readings scatter.
# Columns and labels:
# [1] = biological target: Lysosomal acid glucosylceramidase (Homo sapiens) (UniProt P04062); test: Glucocerebrosidase-p2 (AID 348; in the data active = potency below about 10 µM; also: potency is read from the fitted curve at half-maximal effect); conditions: purified GBA, blue fluorogenic substrate, 40 min
# How it was run: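 Normal human glucocerebrosidase (0.2 nM) with blue fluorogenic substrate (80 uM final) in citrate/phosphate pH 5.9 with 10mM sodium taurocholate, 0.01% tween-20; 40 min RT, NaOH/glycine stop; fluorescence Ex 365/Em 440; AC50 from a titration from 0.6 nM upwards.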
# [2] = AP1 Signaling Pathway (AID 357); conditions: ME-180 AP-1-bla reporter, EGF-induced, beta-lactamase ratio, 5 h; at 7.69 µM (top of the series) unless noted;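 also: ME-180 reporter cells stimulated with EGF at its EC50 level; % is scaled to controls: 0 for no effect and ±100 for the full control effect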
# How it was run: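 A ratiometric CCF4 readout (405 nm excitation; 460 and 530 nm emission) quantified AP-1-driven beta-lactamase in ME-180 cells after 5 h with compound and EC50 EGF; AC50 values were derived for activators and inhibitors.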
# [3] = biological target: Cytochrome P450 1A2 (Homo sapiens) (UniProt P05177); test: p450-cyp1a2 (AID 410; calls by dose curve; also: potency is read from the fitted curve at half-maximal effect;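 as to activity change, negative = inhibition: -100% = full effect of reference inhibitor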); conditions: recombinant CYP1A2, luciferin-ME demethylation, luminescence; series mostly up to 11.4 µM
# How it was run: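 O-Demethylation of luciferin 6' methyl ether by human CYP1A2 is monitored as luciferase luminescence. Substrate sits at Km (100uM); enzyme is 20nM. Values are scaled to 57 uM furafylline as maximal inhibition.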
# [4] = NFAT Signaling Pathway (AID 444); conditions: Jurkat NFAT-bla M1, carbachol, beta-lactamase ratio, 5 h; at 7.69 µM (top of the series) unless noted;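 also: carbachol stimulus at about its EC50 of 1 µM final; % is scaled to controls: 0 for no effect and ±100 for the full control effect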
# How it was run: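 Jurkat cells carrying an NFAT-driven β-lactamase reporter and co-transfected muscarinic M1 receptor were treated with compound plus carbachol (1 uM final, an EC50 level) for 5 h at 37 °C. CCF4 loading followed for 1 h at RT; 460/530 nm ratio gave %activity.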
# [5] = biological target: Glucocorticoid receptor (Homo sapiens) (UniProt P04150); test: GR-GFP Redistribution (AID 450;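 active = compounds whose dose series gives a full or clear partial fitted curve of increased nuclear translocation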; also: potency is read from the fitted curve at half-maximal effect); conditions: U2OS GR-GFP nuclear translocation, laser cytometry, 2 h
# [6] = biological target: Glucocorticoid receptor (Homo sapiens) (UniProt P04150); test: GR-EFC Redistribution (AID 451; calls by dose curve; also: potency is read from the fitted curve at half-maximal effect); conditions: CHO-K1 GR-EFC translocation, beta-gal luminescence, 2 h
# How it was run: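 CHO-K1 cells stably expressing nuclear-localized β-gal enzyme acceptor and GR fused C-terminally to the enzyme donor fragment; ligand-driven nuclear translocation restores β-gal by complementation. Compounds titrated up to 46 uM final, 2 h at 37 °C; luminescence read.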
# [7] = biological target: Mitogen-activated protein kinase 10 (Mus musculus) (UniProt Q61831); test: JNK3 AlphaScreen Assay (AID 530); conditions: JNK3 lysate, c-Jun phosphorylation; series mostly up to 11.4 µM;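 also: kinase came from lysate of stimulated human HepG2 cells; signal reports phosphorylation of biotinylated GST-cJun 1-79 at Ser73 with 10 µM ATP; % is scaled to controls: 0 for no effect and ±100 for the full control effect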
# How it was run: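 Phosphorylation of biotinylated GST-cJun(1-79) at Ser73 is measured by AlphaScreen proximity luminescence. Enzyme is JNK3 in HepG2 lysates activated with interleukin-1beta and tumor necrosis factor alpha; ATP is 10 uM final.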
# [8] = biological target: 3',5'-cyclic-AMP phosphodiesterase 4B (Homo sapiens) (UniProt Q07343); test: qHTS Assay for Inhibitors of PDE-IV (AID 607; active = well fitted activation curve with a large enough effect in the main read-out, with a control signal flat, not every such curve was filed as active; also: % of control where 0% means no effect); conditions: HEK293 ACTOne CNG channel cells, membrane potential fluorescence; series mostly up to 22.9 µM
# How it was run: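 ACTOne HEK293 cells carry a modified cAMP-gated CNG channel and express endogenous PDE4; plated 1000 cells/well, compounds up to 22.9 uM final. Membrane-potential dye fluorescence (ex 535/em 590) was read; parental cells received 10 uM forskolin + 100 uM RO 20-1724.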
# [9] = Stat Signaling Pathway (AID 446); conditions: ME-180 SIE beta-lactamase reporter, IL-6 stimulated, 5 h; at 7.69 µM (top of the series) unless noted;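 also: ME-180 cervical cancer cells given 40 pM IL-6 alongside compound; SIE-controlled beta-lactamase reporter measured as 460/530 nm FRET emission ratio; % is scaled to controls: 0 for no effect and ±100 for the full control effect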
# How it was run: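 Compound effects on IL-6-induced STAT reporter activity were measured in ME-180 cells. After overnight culture, cells were co-treated with 40 pM IL-6 for 5 hrs before beta-lactamase substrate loading at room temperature.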
# [10] = biological target: Cytochrome P450 3A4 (Homo sapiens) (UniProt P08684); test: qHTS Assay for Activators of Cytochrome P450 3A4 (AID 885; active = well fitted curve in the direction sought with a large enough effect; an effect the other way counts as inactive or inconclusive; also: nearly all actives have a fitted effect of over 65% in size); conditions: recombinant CYP3A4, Luciferin-PPXE luminescence, 60 min; series mostly up to 11.4 µM
# How it was run: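 CYP3A4 activity: Luciferin-PPXE O-dealkylation, 25uM substrate, 200mM KPO4, RT throughout. Read-out is luciferase luminescence; higher values reflect activation.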
# [11] = biological target: Cytochrome P450 2C19 (Homo sapiens) (UniProt P33261); test: qHTS Assay for Inhibitors and Substrates of Cytochrome P450 2C19 (AID 899; active = well fitted curve in the direction sought with a large enough effect; an effect the other way counts as inactive or inconclusive; also: nearly all actives have a fitted effect of over 60% in size; also: potency is read from the fitted curve at half-maximal effect); conditions: recombinant CYP2C19, luciferin-H EGE luminescence; series mostly up to 11.4 µM
# How it was run: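 NADPH-dependent conversion of Luciferin-H EGE (10uM, at KM) by 5nM enzyme in 50mM KPO4, 60 min at 37C following 10 min compound preincubation. Stopped with luciferin detection buffer; luminescence read after 20 min.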
# [12] = biological target: Cytochrome P450 2C9 (Homo sapiens) (UniProt P11712); test: qHTS Assay for Inhibitors and Substrates of Cytochrome P450 2C9 (AID 883; active = well fitted curve in the direction sought with a large enough effect; an effect the other way counts as inactive or inconclusive; also: nearly all actives have a fitted effect of over 60% in size; also: potency is read from the fitted curve at half-maximal effect); conditions: recombinant CYP2C9, luciferin-H luminescence, 60 min; series mostly up to 11.4 µM
# How it was run: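 A luminogenic readout tracked human CYP2C9 (10nM) converting deoxyluciferin (100uM, at KM) in 25mM KPO4 during 60 min at 37C with regenerated NADPH. Values normalized to 57uM sulphaphenazole as complete inhibition.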
# [13] = qHTS Assay for Identification of Small Molecule Agonists for Hypoxia Response Element Signaling Pathway (AID 914; active = well fitted activation curve with a large enough effect in the signal ratio, with a control signal flat, not every such curve was filed as active; the % refers to the signal ratio; also: % of control where 0% means no effect); conditions: ME-180 (cervical carcinoma) HRE-bla reporter, beta-lactamase ratio, CoCl2, 17 h; activation: active compounds read high
# How it was run: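 HRE-bla ME-180 cells, overnight plating in Opti-MEM with 0.5% dialyzed FBS; cpd titration + EC50 CoCl2, 17 h, 37 degrees Celsius; CCF4 2.5 h RT; 460/530 nm ratio; AC50.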
# [14] = biological target: Cytochrome P450 3A4 (Homo sapiens) (UniProt P08684); test: qHTS Assay for Inhibitors and Substrates of Cytochrome P450 3A4 (AID 884; active = well fitted curve in the direction sought with a large enough effect; an effect the other way counts as inactive or inconclusive; also: potency is read from the fitted curve at half-maximal effect; nearly all actives have a fitted effect of over 50% in size); conditions: recombinant CYP3A4, Luciferin-PPXE luminescence; series mostly up to 57.1 µM
# How it was run: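 Luminescent readout of luciferin produced by CYP3A4 (20 nM) dealkylation of Luciferin-PPXE, 25 uM (its KM). NADPH-driven reaction ran 60 min at RT after 10 min compound preincubation; data scaled to 57 uM ketoconazole as 100% inhibition.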
# Sequence of Cytochrome P450 1A2 (Homo sapiens) (P05177 whole entry, looked up): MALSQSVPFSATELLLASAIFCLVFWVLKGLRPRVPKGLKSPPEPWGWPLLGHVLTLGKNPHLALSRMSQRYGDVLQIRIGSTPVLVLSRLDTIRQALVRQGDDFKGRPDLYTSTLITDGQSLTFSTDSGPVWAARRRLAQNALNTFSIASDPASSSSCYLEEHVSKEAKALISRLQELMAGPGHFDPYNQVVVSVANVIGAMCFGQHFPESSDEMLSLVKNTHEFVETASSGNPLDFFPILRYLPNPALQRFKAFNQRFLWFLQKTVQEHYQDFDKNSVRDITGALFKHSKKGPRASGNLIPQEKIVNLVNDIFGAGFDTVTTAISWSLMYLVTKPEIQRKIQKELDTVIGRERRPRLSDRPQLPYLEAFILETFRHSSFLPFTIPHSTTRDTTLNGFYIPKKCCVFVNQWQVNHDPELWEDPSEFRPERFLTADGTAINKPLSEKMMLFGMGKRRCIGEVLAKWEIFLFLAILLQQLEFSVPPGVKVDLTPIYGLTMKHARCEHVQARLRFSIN
# Sequence of Lysosomal acid glucosylceramidase (Homo sapiens) (P04062 whole entry, looked up): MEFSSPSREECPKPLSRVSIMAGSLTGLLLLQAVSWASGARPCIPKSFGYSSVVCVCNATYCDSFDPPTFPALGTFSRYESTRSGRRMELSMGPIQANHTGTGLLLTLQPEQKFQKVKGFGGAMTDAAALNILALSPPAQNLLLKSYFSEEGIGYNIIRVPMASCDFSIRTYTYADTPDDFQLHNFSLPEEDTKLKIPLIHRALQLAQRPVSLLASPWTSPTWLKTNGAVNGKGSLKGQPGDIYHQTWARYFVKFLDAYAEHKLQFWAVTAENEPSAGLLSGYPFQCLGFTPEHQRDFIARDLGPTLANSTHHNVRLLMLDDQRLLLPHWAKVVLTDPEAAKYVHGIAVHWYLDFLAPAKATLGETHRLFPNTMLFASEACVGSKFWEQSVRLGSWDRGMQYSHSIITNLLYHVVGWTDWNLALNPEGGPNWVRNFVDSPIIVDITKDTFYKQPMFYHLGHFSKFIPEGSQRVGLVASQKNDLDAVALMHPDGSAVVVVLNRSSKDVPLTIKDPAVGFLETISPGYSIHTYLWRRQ
# Sequence of Glucocorticoid receptor (Homo sapiens) (P04150 whole entry, looked up, the tested form may be a part): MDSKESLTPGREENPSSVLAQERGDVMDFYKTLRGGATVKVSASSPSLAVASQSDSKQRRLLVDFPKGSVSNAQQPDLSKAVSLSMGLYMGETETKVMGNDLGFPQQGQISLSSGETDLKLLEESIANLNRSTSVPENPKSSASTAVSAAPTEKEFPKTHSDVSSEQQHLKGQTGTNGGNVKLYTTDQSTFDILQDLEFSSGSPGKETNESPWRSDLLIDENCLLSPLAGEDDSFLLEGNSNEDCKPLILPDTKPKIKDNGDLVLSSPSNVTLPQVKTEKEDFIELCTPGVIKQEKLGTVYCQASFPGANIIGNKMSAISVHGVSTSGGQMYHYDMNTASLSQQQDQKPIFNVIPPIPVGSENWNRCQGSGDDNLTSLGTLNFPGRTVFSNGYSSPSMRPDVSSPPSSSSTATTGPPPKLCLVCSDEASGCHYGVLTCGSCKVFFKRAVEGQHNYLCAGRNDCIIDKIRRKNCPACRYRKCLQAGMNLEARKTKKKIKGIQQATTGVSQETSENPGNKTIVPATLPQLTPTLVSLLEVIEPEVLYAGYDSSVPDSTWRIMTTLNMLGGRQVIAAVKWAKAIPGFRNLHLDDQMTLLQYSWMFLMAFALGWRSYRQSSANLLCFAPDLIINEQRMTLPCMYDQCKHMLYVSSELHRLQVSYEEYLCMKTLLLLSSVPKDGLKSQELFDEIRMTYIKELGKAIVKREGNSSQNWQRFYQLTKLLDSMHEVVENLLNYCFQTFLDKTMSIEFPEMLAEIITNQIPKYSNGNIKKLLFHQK
# Sequence of 3',5'-cyclic-AMP phosphodiesterase 4B (Homo sapiens) (Q07343 whole entry, looked up): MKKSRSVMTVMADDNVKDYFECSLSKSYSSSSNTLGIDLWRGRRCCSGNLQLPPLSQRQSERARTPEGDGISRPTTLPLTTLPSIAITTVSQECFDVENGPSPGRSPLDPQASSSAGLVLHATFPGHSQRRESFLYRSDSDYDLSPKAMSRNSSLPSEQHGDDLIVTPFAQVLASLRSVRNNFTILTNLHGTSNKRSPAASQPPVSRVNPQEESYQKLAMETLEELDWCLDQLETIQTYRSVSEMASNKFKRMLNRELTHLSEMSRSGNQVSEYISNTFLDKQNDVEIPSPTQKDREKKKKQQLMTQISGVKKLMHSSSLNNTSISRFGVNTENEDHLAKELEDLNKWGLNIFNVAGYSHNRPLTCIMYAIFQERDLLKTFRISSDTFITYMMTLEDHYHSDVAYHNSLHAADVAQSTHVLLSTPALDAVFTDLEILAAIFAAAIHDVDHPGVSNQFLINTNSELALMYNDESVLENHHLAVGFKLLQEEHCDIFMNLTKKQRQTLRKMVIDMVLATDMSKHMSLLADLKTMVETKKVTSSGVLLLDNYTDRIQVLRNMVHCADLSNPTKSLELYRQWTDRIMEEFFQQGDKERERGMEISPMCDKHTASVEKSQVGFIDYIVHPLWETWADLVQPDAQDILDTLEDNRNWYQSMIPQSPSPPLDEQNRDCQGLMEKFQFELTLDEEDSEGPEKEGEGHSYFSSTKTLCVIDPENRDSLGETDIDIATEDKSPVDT
# Sequence of Cytochrome P450 2C19 (Homo sapiens) (P33261 whole entry, looked up): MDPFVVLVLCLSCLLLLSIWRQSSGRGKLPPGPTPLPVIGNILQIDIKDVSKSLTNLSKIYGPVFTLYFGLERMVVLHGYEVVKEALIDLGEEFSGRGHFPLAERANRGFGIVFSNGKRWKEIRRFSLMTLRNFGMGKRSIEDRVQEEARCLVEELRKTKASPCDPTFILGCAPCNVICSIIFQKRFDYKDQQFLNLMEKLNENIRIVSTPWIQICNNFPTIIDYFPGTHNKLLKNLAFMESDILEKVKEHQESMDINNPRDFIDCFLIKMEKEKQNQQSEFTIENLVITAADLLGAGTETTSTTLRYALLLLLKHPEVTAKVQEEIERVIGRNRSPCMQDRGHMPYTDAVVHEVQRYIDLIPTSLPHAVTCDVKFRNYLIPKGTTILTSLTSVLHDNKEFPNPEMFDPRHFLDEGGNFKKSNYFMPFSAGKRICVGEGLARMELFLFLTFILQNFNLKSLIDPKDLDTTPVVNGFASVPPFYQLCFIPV
# Sequence of Cytochrome P450 3A4 (Homo sapiens) (P08684 whole entry, looked up): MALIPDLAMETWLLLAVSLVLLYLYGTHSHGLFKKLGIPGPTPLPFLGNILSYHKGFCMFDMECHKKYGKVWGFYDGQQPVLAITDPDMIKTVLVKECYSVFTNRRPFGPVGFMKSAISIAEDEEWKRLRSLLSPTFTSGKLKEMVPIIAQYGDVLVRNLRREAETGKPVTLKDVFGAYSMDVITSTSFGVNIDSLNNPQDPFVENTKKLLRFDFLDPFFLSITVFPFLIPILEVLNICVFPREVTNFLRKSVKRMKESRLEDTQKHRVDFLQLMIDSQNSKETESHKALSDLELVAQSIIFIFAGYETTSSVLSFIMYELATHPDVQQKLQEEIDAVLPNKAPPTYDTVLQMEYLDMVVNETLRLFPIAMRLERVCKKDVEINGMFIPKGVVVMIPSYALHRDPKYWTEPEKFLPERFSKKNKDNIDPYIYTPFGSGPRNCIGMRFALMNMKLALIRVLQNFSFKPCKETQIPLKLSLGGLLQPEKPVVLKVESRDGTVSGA
# Sequence of Cytochrome P450 2C9 (Homo sapiens) (P11712 whole entry, looked up): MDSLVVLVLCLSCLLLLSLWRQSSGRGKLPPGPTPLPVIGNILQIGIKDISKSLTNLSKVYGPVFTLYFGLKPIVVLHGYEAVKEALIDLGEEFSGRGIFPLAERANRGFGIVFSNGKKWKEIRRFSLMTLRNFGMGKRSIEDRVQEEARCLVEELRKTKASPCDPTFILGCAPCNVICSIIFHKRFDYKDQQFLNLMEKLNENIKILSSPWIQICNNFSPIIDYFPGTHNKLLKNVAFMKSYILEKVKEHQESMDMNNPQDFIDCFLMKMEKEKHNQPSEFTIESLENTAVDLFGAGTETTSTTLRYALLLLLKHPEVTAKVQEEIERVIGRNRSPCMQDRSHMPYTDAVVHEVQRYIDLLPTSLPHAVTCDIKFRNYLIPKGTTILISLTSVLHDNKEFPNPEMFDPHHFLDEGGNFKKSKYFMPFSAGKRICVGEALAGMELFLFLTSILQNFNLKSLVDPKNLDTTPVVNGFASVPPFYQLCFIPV
SMILES,Potency [1],"activity change, negative = inhibition [2]",Potency [3],"activity change, negative = inhibition [4]",Potency [5],Potency [6],Potency [7],Potency [8],"activity, negative = inhibition [9]",Potency [10],Potency [11],Potency [12],activation [13],Potency [14]
CC(=O)Nc1nc(NC(C)=O)c2[nH]c(CO)nc2n1,> 11.4 µM,9.97%,inactive,1.8%,> 46 µM,> 9.22 µM,inactive,inactive,–,–,–,–,–,–
O=S(=O)(c1ccccc1)N1CCC[C@@]2(CCN(Cc3ccccc3)C2)C1,> 11.4 µM,6.44%,20 µM (active),-28.9%,–,> 46 µM,inactive,inactive,-5.04%,inactive,–,–,–,–
O=c1cnc2cnc(Oc3ccccc3)nc2n1Cc1ccc(F)cc1,> 11.4 µM,-8.79%,15.8 µM (active),-4.49%,–,> 46 µM,inactive,inactive,18.8%,inactive,2.51 µM (active),–,–,–
CC[C@@H](Nc1ncnc2nc[nH]c12)C(=O)O,> 11.4 µM,-11.2%,inactive,-4.99%,> 46 µM,> 9.22 µM,inactive,inactive,–,–,–,–,–,–
O=C(O)CSc1nc2ccccc2[nH]1,> 11.4 µM,3.97%,inactive,-2.37%,> 46 µM,> 9.22 µM,inactive,inactive,–,–,–,–,–,–
CC(C)CSC[C@@H]1O[C@H](n2cnc3c(N)nccc32)[C@H](O)[C@@H]1O,> 11.4 µM,4.75%,inactive,12.1%,> 46 µM,> 9.22 µM,inactive,inactive,–,–,–,–,–,–
C/C(C[n+]1ccccc1)=N\N=C(N)N,> 11.4 µM,1.19%,inactive,-14.3%,> 46 µM,> 9.22 µM,inactive,inactive,–,–,–,inactive,3.43%,–
O=c1c[n+](CCCC[n+]2cc(=O)o[nH]2)[nH]o1,> 11.4 µM,4.96%,inactive,-11%,> 46 µM,> 9.22 µM,inactive,inactive,–,–,inactive,–,–,–
NN(CC(=O)O)CC(=O)O,> 11.4 µM,-2.45%,inactive,-1.35%,> 46 µM,> 9.22 µM,inactive,inactive,–,–,–,–,–,–
S=C(CSc1ccccc1)Nc1cccc2ccccc12,> 11.4 µM,8.58%,1.26 µM (active),-12.1%,> 46 µM,> 9.22 µM,inactive,inactive,–,inactive,0.794 µM (active),–,–,–
CC(C)(C)c1ccc(NS(=O)(=O)c2ccc(N)cc2)cc1,> 11.4 µM,3%,3.16 µM (active),-2.46%,> 46 µM,> 9.22 µM,inactive,inactive,–,inactive,0.398 µM (active),–,–,–
CCNc1ncc2nc(C)c(=O)n(Cc3cccc(OC)c3)c2n1,> 11.4 µM,-13.2%,3.16 µM (active),-2.59%,> 9.22 µM,> 46 µM,inactive,inactive,–,inactive,–,–,–,7.94 µM (active)
N[C@@](CCc1ccccc1)(C(=O)O)c1ccccc1,> 11.4 µM,4.96%,inactive,3.42%,> 46 µM,> 9.22 µM,inactive,inactive,–,–,–,–,–,–
O=C(O)[C@@H](O)[C@@H](O)[C@@H](O)[C@@H](O)c1nc2ccccc2s1,> 11.4 µM,11.6%,3.98 µM (active),-1.53%,> 46 µM,> 9.22 µM,inactive,inactive,–,–,3.16 µM (active),–,–,–
O=C(O)c1ccccc1-c1ccccc1C(=O)Nc1ccc2c(c1)Cc1cc(F)ccc1-2,> 11.4 µM,-17.3%,3.98 µM (active),-16.2%,> 46 µM,> 9.22 µM,inactive,inactive,–,–,–,2.51 µM (active),–,–
c1ccc([C@H](c2cccc3c2ccc2ccccc23)[C@H](c2ccccc2)c2cccc3c2ccc2ccccc23)cc1,> 11.4 µM,15.9%,inactive,-0.573%,> 46 µM,> 9.22 µM,inactive,inactive,–,–,–,–,–,–
Nc1ccccc1CCCC(=O)O,> 11.4 µM,-5.22%,inactive,0.568%,> 46 µM,> 9.22 µM,inactive,inactive,–,–,–,–,–,–
